Measurements reported in PubChem BioAssay (NCATS).
Inconclusive results are not listed. Where a call stands in place of a potency, no number is given. A number with no mark means an inactive call. Activity calls are given as the source filed them. The call rests on the fitted dose curve; in most records, active means well fitted inhibition curve with a large enough effect; inconclusive means small, poorly fitted or top-dose-only effect; inactive means flat fitted curve, though single readings scatter.

Key:
[1] = target: Glutathione peroxidase 1 (Homo sapiens) (UniProt P07203); experiment: Primary qHTS Assay for Inhibitors of Recombinant Selenoprotein Glutathione Peroxidase 1 (GPX1) (AID 1845191)
Sequence of Glutathione peroxidase 1 (Homo sapiens) (P07203 whole entry, looked up): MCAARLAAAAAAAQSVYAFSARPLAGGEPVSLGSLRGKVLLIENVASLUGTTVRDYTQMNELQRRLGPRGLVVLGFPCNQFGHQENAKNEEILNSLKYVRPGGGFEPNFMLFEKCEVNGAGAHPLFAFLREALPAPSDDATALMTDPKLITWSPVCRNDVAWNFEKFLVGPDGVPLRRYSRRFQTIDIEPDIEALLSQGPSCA
Procedure, shortened: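 Recombinant GPX1 (10 nM final) was preincubated with compound for 30 min at room temperature, then reacted with 1 mM GSH, 0.5 mM CHP, 0.5 mM NADPH and 100 nM glutathione reductase; NADPH fluorescence (340/450 nm) was read at 0 and 15 min.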

[2] = target: Phospholipid hydroperoxide glutathione peroxidase GPX4 (Homo sapiens) (UniProt P36969); experiment: Primary qHTS Assay for Inhibitors of Recombinant Selenoprotein Glutathione Peroxidase 4 (GPX4) (AID 1845192)
Sequence of Phospholipid hydroperoxide glutathione peroxidase GPX4 (Homo sapiens) (P36969 whole entry, looked up): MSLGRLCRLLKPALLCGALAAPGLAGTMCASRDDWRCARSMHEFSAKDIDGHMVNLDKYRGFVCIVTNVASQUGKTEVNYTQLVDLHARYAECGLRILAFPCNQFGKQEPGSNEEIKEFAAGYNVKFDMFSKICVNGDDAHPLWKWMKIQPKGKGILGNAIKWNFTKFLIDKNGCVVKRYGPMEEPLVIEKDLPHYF
Procedure, shortened: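 GR-coupled readout: 100 nM GR, 1 mM GSH, 0.5 mM NADPH; NADPH fluorescence (ex 340/em 450 nm) read at t=0 and after 15 min RT. GPX4 200 nM, preincubated 30 min with compound; substrate 0.5 mM CHP.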
Further: nearly all actives have a fitted effect of over 65% in size.

Row | SMILES | Potency [1] | Potency [2] | outcome [1] | outcome [2]
1 | CCC1NC(=O)c2cc(S(N)(=O)=O)c(Cl)cc2N1 (centres undefined) | inactive | inactive | – | –
2 | CCCCCCCCCCCCSCCOCCO | inactive | inactive | – | –
3 | COc1cc(C(=O)NCc2ccc(OCCN(C)C)cc2)cc(OC)c1OC | inactive | inactive | – | –
4 | Cc1ccc(O)c([C@H](CCN(C(C)C)C(C)C)c2ccccc2)c1 | inactive | inactive | – | –
5 | OCCOCCN1CCN(C2=Nc3ccccc3Sc3ccccc32)CC1 | inactive | inactive | – | –
6 | O=C1C(CCS(=O)c2ccccc2)C(=O)N(c2ccccc2)N1c1ccccc1 (centres undefined) | inactive | inactive | – | –
7 | CC[N+](C)(CC)CCOC(=O)C(O)(c1ccccc1)C1CCCCC1 (centres undefined) | inactive | inactive | – | –
8 | CCCCC(CC)COC(=O)c1ccc(N(C)C)cc1 (centres undefined) | inactive | inactive | – | –
9 | CC(O)Cn1cnc2c1c(=O)n(C)c(=O)n2C (centres undefined) | inactive | inactive | – | –
10 | O=C1c2cccc3c2[C@H](CCC3)CN1[C@@H]1CN2CCC1CC2 | inactive | inactive | – | –
11 | COc1cc(N)c(Cl)cc1C(=O)NC1CCN(Cc2ccccc2)CC1 | inactive | inactive | – | –
12 | CN1CCC(OC(c2ccccc2)c2ccccc2)CC1 | inactive | inactive | – | –
13 | Cc1c(-c2ccccc2)oc2c(C(=O)OCCN3CCCCC3)cccc2c1=O | inactive | inactive | – | –
14 | CN(C)CCN1C(=O)c2ccccc2N(C)c2ccccc21 | inactive | inactive | – | –
15 | CN1CCc2cccc3c2[C@H]1Cc1ccc(O)c(O)c1-3 | inactive | inactive | – | –
16 | CCCCCCCCCCCCCCCCO | inactive | inactive | – | –
17 | CNCCc1ccccn1 | inactive | inactive | – | –
18 | CC(=O)Nc1ccc(OC(=O)c2ccccc2OC(C)=O)cc1 | inactive | inactive | – | –
19 | CC(=O)Nc1ccc(S(=O)(=O)Nc2ccc([N+](=O)[O-])cc2)cc1 | inactive | inactive | – | –
20 | Clc1cccc(C(c2ccc3nc[nH]c3c2)n2ccnc2)c1 (centres undefined) | inactive | inactive | – | –
21 | CCO[C@@H]1O[C@H](C(COCc2ccccc2)OCc2ccccc2)[C@H](OCc2ccccc2)[C@H]1O (some centres undefined) | inactive | inactive | – | –
22 | CCN[C@@H]1C[C@H](N)[C@@H](OC2OC(CN)=CCC2N)[C@H](O)[C@H]1O[C@H]1OC[C@](C)(O)[C@H](NC)[C@H]1O (some centres undefined) | – | – | inactive [at 0.4 µM] | inactive [at 0.409 µM]
23 | CCc1nn(CCCN2CCN(c3cccc(Cl)c3)CC2)c(=O)n1CCOc1ccccc1 | inactive | inactive | – | –
24 | CC(=O)O[C@]1(C(C)=O)CC[C@H]2[C@@H]3C=C(Cl)C4=CC(=O)CC[C@]4(C)[C@H]3CC[C@@]21C | inactive | inactive | – | –
25 | COc1ccc(-c2cc(C(F)F)nn2-c2ccc(S(N)(=O)=O)cc2)cc1F | inactive | inactive | – | –
26 | C[C@@H](O)[C@H]1C(=O)N2C(C(=O)O)=C(S[C@@H]3CN[C@H](CNS(N)(=O)=O)C3)[C@H](C)[C@H]12 | inactive | inactive | – | –

Row | SMILES | Potency [1] | Potency [2] | outcome [1] | outcome [2]
27 | Nc1nc(-c2ccccc2)c(Br)c(=O)[nH]1 | inactive | inactive | – | –
28 | FC(F)(F)C(F)(F)C(F)(F)C(F)(F)C(F)(F)C(F)(F)C(F)(F)C(F)(F)Br | inactive | inactive | – | –
29 | O=C1C(=O)c2ccccc2C(O)=C1C1CCC(c2ccc(Cl)cc2)CC1 (centres undefined) | inactive | inactive | – | –
30 | O=S(=O)(O)c1ccc(O)cc1 | inactive | inactive | – | –
31 | NS(=O)(=O)c1ccc(Cl)c(S(N)(=O)=O)c1 | inactive | inactive | – | –
32 | Cc1cc(NS(=O)(=O)c2ccc(N)cc2)nc(C)n1 | inactive | inactive | – | –
33 | C=C[C@H]1CN2CC[C@H]1C[C@@H]2[C@@H](O)c1ccnc2ccc(OC)cc12 | inactive | inactive | – | –
34 | CN(C)CCOC(=O)C(c1ccccc1)C1(O)CCCC1 (centres undefined) | inactive | inactive | – | –
35 | CCCCN1C[C@H](O)[C@@H](O)[C@H](O)[C@H]1CO | inactive | inactive | – | –
36 | NS(=O)(=O)c1cc(C(=O)O)cc(N2CCCC2)c1Oc1ccccc1 | inactive | inactive | – | –
37 | COc1cc(O)c(C(=O)c2ccccc2)cc1S(=O)(=O)O | inactive | inactive | – | –
38 | Cc1cc(C)cc(OCC2CNC(=O)O2)c1 (centres undefined) | inactive | inactive | – | –
39 | CCOc1ccccc1C(N)=O | inactive | inactive | – | –
40 | CCOCCn1c(N2CCCN(C)CC2)nc2ccccc21 | inactive | inactive | – | –
41 | CC(C)(C)NCC(O)COc1cccc2c1C[C@H](O)[C@H](O)C2 (some centres undefined) | inactive | inactive | – | –
42 | O=C(O)P(=O)(O)O | inactive | inactive | – | –
43 | CC(C(=O)O)c1cccc(Oc2ccccc2)c1 (centres undefined) | inactive | inactive | – | –
44 | CCOC(=O)[C@H](CCc1ccccc1)N[C@@H](C)C(=O)N1[C@H](C(=O)O)C[C@@H]2CCC[C@@H]21 | inactive | inactive | – | –
45 | Nc1ccc(C(=O)NCC(=O)O)cc1 | inactive | inactive | – | –
46 | CCCCCCCCCCCCOCCOCCOCCOCCOCCOCCOCCOCCOCCO | inactive | inactive | – | –
47 | NC(=O)c1ccccc1O | inactive | inactive | – | –
48 | Cc1c[nH]c2ccccc12 | inactive | inactive | – | –
49 | Nc1ccc(S(=O)(=O)Nc2cnc3ccccc3n2)cc1 | inactive | inactive | – | –
50 | CCCCC(CC)COC(=O)/C=C/c1ccc(OC)cc1 (centres undefined) | inactive | inactive | – | –
51 | COc1ccc(C(Cl)=C(c2ccc(OC)cc2)c2ccc(OC)cc2)cc1 | inactive | inactive | – | –
52 | CCCc1ncc(C[n+]2ccccc2C)c(N)n1 | inactive | inactive | – | –
